We go through 48 compounds from PubChem BioAssay AID504332 (National Center for Advancing Translational Sciences (NCATS), 2011).

SMILES strings stand for the structures. Among all 350,000 compounds or so, about 31,000 (8.9%) were called active. Not shown: some 15% with an inconclusive outcome. Calls come from the whole dose curve; as a rule, active = well fitted inhibition curve with a large enough effect; inconclusive = small, poorly fitted or top-dose-only effect; inactive = no such curve, though single readings can be large or run the other way. The list comes from a sample in which actives are over-represented; it also holds similar structures and randomly drawn compounds.
% is set by controls: 0 for no effect and ±100 for the full control effect; potency is the fitted concentration of half-maximal effect.

Sequence of Histone-lysine N-methyltransferase EHMT2 (Homo sapiens) (Q96KQ7 913-1193 limits assumed): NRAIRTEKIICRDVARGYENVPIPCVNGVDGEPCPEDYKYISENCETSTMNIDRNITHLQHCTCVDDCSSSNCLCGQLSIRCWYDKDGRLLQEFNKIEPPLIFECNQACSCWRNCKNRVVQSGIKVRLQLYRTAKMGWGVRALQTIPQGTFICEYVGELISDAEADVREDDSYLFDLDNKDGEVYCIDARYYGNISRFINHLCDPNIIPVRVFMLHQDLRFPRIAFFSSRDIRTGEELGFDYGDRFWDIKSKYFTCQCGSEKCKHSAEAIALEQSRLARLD

In this assay the target is Histone-lysine N-methyltransferase EHMT2 (Homo sapiens) (UniProt Q96KQ7). Description: qHTS Assay for Inhibitors of Histone Lysine Methyltransferase G9a. Note: nearly all actives have a fitted effect of over 75% in size. Conditions: G9a H3K9 monomethylation, AlphaScreen, 2 h; series mostly up to 59 µM; activity, negative = inhibition: at the top concentration. The method, boiled down:
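Signal arises when biotinylated H3K9 peptide, once monomethylated, bridges streptavidin donor and antibody-captured acceptor beads. Enzyme at 20 nM was preincubated 15 min with test compounds; peptide 500 nM and SAM 20 uM then reacted for 2 h.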
(In general: Quantitative high-throughput screening tests each substance at several concentrations.)
Regarding `CCC(=O)N1CCc2cc(Br)cc(S(=O)(=O)CCC(=O)NCCc3ccc(OC)c(OC)c3)c21`, the “activity, negative = inhibition” value was 8.33% (inactive).
Still for that read-out and setting: then `O=C(NCc1ccccc1Cl)c1cccn1-c1nnc(N2CCCCC2)s1`, with -23.5% (inactive); and `Cc1nc2ccc(S(=O)(=O)NC(C(=O)NCc3ccccc3Cl)C(C)C)cc2s1` (stereo not drawn), with 7.62% (inactive).
Still for that read-out and setting: then `Cc1ccc(Cc2nc3ccccc3nc2SCC(=O)Nc2cccc(C(F)(F)F)c2)cc1`, with -0.77% (inactive); and `CCOC(=O)C1CCCN(C(=O)c2ccc3c(c2)sc2nc(-c4ccc(CC)cc4)cn23)C1` (stereo not drawn), with -3.51% (inactive).
On the same count and under the same terms, then `COc1ccc(C)cc1NC(=O)CSc1nnc2ccc(-c3ccccn3)nn12`, with 2.04% [at 0.501 µM] (inactive).
As to `O=c1oc2ccccc2cc1-c1cn(-c2ccccc2)c(=S)[nH]1`, the Potency is 1.41 µM (active).
Turning to `COc1cc2c(=O)c(S(=O)(=O)c3ccc(C(C)C)cc3)cn(Cc3ccccc3C)c2cc1OC`, the “activity, negative = inhibition” value is -33.9% (inactive).
On the same count and under the same terms, under `Cc1ccc(-c2cc(C(=O)N3CCc4ccccc4C3)no2)cc1` stands 2.95% [at 102 µM] (inactive).
Still for that read-out and setting: under `Cc1ccc2oc(C(=O)Nc3ccc(S(=O)(=O)N4CCCCCC4)cc3)cc(=O)c2c1` stands 11.5% (inactive); under `CCOc1ccccc1N(C)C(=O)c1cc2c(s1)-c1ccccc1OC2`, 19.4% (inactive).
Still for that read-out and setting: then `CC(C)N(C(=O)CSc1nnc(NC2CC2)s1)c1ccccc1`, with -6.53% [at 0.501 µM] (inactive); and `Cc1ccc(C(=O)Oc2ccc(C(=S)N3CCOCC3)cc2)cc1`, with 10.7% [at 2.33 µM] (inactive).
On to `CC(C)NC(=O)/C(C#N)=C\c1ccc(N(C)C)c(Br)c1`, for which the Potency is 39.8 µM (active).
For `CC(=O)Nc1c(C)nn(-c2ccccc2)c1N1CCC(C(=O)Nc2cc(Cl)ccc2C)CC1`, the “activity, negative = inhibition” value was 17.8% (inactive).
In the case of `Cc1nc2ccc(NC(=O)N3CCC(c4ccccc4)C3)cc2nc1C` (stereo not drawn), the “activity, negative = inhibition” value is 12.3% [at 12.7 µM] (inactive).
Still for that read-out and setting: under `Cc1ccc(CC(=O)N(C)CC(=O)N(CC(C)C)c2c(N)n(CC(C)C)c(=O)[nH]c2=O)cc1C` stands 10.8% [at 2.33 µM] (inactive); under `COc1cccc2[nH]c(C(=O)NCCc3ccccc3)cc12`, 21.5% [at 102 µM] (inactive).
On the same count and under the same terms, under `COc1ccccc1/C=C/C(=O)OCC(=O)NC1CCCCCC1` stands 25.2% [at 2.33 µM] (inactive).
On to `OCC[C@H]1C[C@H](O)[C@@H](O)[C@]2(CCc3ccccc3O2)O1`, for which the “activity, negative = inhibition” value was 7.67% [at 2.33 µM] (inactive).
Still for that read-out and setting: under `Cc1ccc(CN(Cc2cccnc2)C(=S)Nc2cc(Cl)ccc2C)cc1` stands 4.45% [at 102 µM] (inactive).
With `O=C1NC(c2ccncc2)Nc2sc3c(c21)CCCC3` (stereo not drawn), the Potency is 28.2 µM (active).
Turning to `Fc1ccc(-c2nn(-c3ccccc3Cl)c3c2cnc2ccccc23)cc1`, the “activity, negative = inhibition” value was 8% (inactive).
Still for that read-out and setting: then `Cc1cccc(C(=O)OCC(=O)Nc2ccc(F)cc2)c1`, with -7.9% [at 102 µM] (inactive).
In the case of `Cc1ccc(-n2c(C)cc(/C=N/Nc3ccc([N+](=O)[O-])cn3)c2C)c(C)c1`, the “activity, negative = inhibition” value is -11.9% (inactive).
As to `O=C(NCc1ccc(Cl)cc1)c1cc2c(nc3sccn32)s1`, the Potency was 35.5 µM (active).
Take `CON(C)S(=O)(=O)c1ccc2c(c1)NC(=O)C1CCCN21` (stereo not drawn): the Potency is 25.1 µM (active).
In the case of `COC(=O)C1=C(C)N(C(C)c2ccccc2)C(=O)/C1=C\c1ccco1` (stereo not drawn), the Potency is 35.5 µM (active).
Consider `S=c1[nH]c(-c2cccs2)cn1-c1ccccc1`, for which the Potency is 2.51 µM (active).
In the case of `CCc1ccc(NC(=O)CCCc2nnc3n(CCCOC)c(=O)c4sccc4n23)cc1`, the “activity, negative = inhibition” value is -5.06% (inactive).
Same read-out and setting: under `CCOCCCNC(=O)c1cn(CC)c2ccc(S(=O)(=O)N3CCc4ccccc4C3)cc2c1=O` stands -4.51% (inactive).
Still for that read-out and setting: under `COC(=O)C1=C(C)NC(=S)NC1c1ccc(OCC(=O)N2CC(C)OC(C)C2)c(OC)c1` (stereo not drawn) stands -3.57% [at 12.7 µM] (inactive).
Consider `COc1cccc(/C=C2\SC(=N)N(c3ccc(F)cc3)C2=O)c1`, for which the “activity, negative = inhibition” value was 10.2% (inactive).
Turning to `CC(C)c1ccc(Cn2c(COc3ccccc3)nc3ccccc32)cc1`, the “activity, negative = inhibition” value is 27.2% (inactive).
`c1ccc(CSc2nnc(-c3ccco3)c(-c3ccco3)n2)cc1`: the Potency was 6.31 µM (active).
On to `COc1ccc(OC)c(S(=O)(=O)Nc2c(C)nn(C)c2C)c1`, for which the “activity, negative = inhibition” value was 3.63% [at 12.7 µM] (inactive).
As for `Cc1cc(NC(=O)COc2ccc([N+](=O)[O-])cc2)no1`, the activity, negative = inhibition is -2.93% [at 12.7 µM] (inactive).
As to `O=C(Cc1ccccc1)NNC1CC(=O)N(c2ccc(Br)cc2)C1=O` (stereo not drawn), the “activity, negative = inhibition” value was 17.2% (inactive).
Take `CCN1C(=O)[C@@H]2[C@@H](c3ccc(-c4ccccc4)cc3)N3CCCC[C@@]3(C(=O)OC)[C@@H]2C1=O`: the “activity, negative = inhibition” value is -6.56% [at 2.33 µM] (inactive).
For `Cc1cccc(NC(=O)c2nnn(CC(=O)Nc3ccc(C(C)C)cc3)c2N)c1C`, the “activity, negative = inhibition” value is 8.78% (inactive).
Same read-out and setting: under `COc1cc(-c2cc3n(C)c(C)c(CCC(=O)Nc4ccc(F)cc4)c(=O)n3n2)cc(OC)c1OC` stands -1.47% (inactive); under `O=C(CN1CCN(S(=O)(=O)c2cccc(Cl)c2)CC1)N1CCCCC1`, 6.11% [at 12.7 µM] (inactive); under `CC(=O)Nc1ccc(/C=C/C(=O)c2ccccc2)cc1`, -1.87% [at 2.33 µM] (inactive).
For `O=C(CN1CCN(S(=O)(=O)/C=C/c2ccccc2)CC1)Nc1ccc(N2CCOCC2)cc1`, the Potency was 35.5 µM (active).
Regarding `C/C(=N/NC(=O)C1COc2ccccc2O1)c1ccco1` (stereo not drawn), the “activity, negative = inhibition” value was 0.125% (inactive).
For the compound `O=C(NNS(=O)(=O)c1ccc(F)cc1)c1cnccn1`, the Potency was 10 µM (active).
`Cc1ccc(OCC(=O)N2CCN(S(=O)(=O)c3ccc(Cl)s3)CC2)cc1C`: the “activity, negative = inhibition” value is 6.17% [at 2.33 µM] (inactive).
Still for that read-out and setting: under `Cc1cc(NC(=O)C(C)SCC(=O)Nc2ccccc2N2CCCCC2)no1` (stereo not drawn) stands -46.6% [at 102 µM] (inactive).
